In all, about 300,000 compounds went through this assay and about 37,000 (12%) were called active. The sample as a whole holds a higher share of actives than the screen did. A number with no mark means an inactive call. Rule as the data show it: active = max response mostly above about 13% (no sharp cut-off); inactive = mostly below about 14%.

A short description of this assay: Cycloheximide Counterscreen for Small Molecule Inhibitors of Shiga Toxin. Also: read at 38.3 µM for the half of the compounds with a filed dose; 0% is about no effect. Particulars: cell reporter, cycloheximide protein synthesis inhibition counterscreen; hits give high values.
With `O=C1CCCCC1C(=O)c1ccccc1` (centres undefined), the max response is 12.6%.
`CCCCN1C(=O)/C(=C2/Sc3ccc(Cl)cc3N2CC)SC1=S`: the max response is -0.782%.
In the case of `COc1ccccc1/C=C/C(=O)NC(=S)N1CCOCC1`, the max response is 47.7% (active).
As for `CC(CN1CCCCC1)OC(=O)c1ccccc1Cl` (centres undefined), the figure is 22.1% (active); as for `CN(C(=O)CCNC(=O)Cn1ccc2ccccc2c1=O)c1ccc(Br)cc1`, -6.96%.
As for `COc1cc(OC)cc(C(=O)NCCCn2ccnc2)c1`, the figure is -2.01%; as for `CC(=O)Nc1ccccc1NC(=O)c1cc(C)cc(C)c1`, -1.4%.
With `COc1ccc(NC(=S)N2CCc3cc(OC)c(OC)cc3C2)cc1`, the max response is 14.2%.
As to `COC(=O)c1ccc(CSc2ccccc2C)o1`, the max response was -1.75%.
Consider `O=C(N/N=C/c1c(O)n(C2CC2)c(=S)[nH]c1=O)c1ccccc1`, for which the max response is 38.1% (active).
As for `O=C(CN1CCN(c2ccccn2)CC1)NC1CCCCC1`, the max response was 9.34%.
Regarding `CCN1CCC(=NNC(=O)c2ccc(C)c([N+](=O)[O-])c2)CC1`, the max response is -3.08%.
As for `CC(=O)n1cc([C@H]2C=C(C(=O)N3CCOCC3)O[C@@H](OCc3ccc(CO)cc3)C2)c2ccccc21`, the max response was -0.396%.
`CCOc1ccccc1-c1nc(CN2CCC(C(=O)N3CCOCC3)CC2)c(C)o1`: the max response is 5.66%.
As for `S=c1[nH]nc(CSCc2ccc(Cl)cc2Cl)n1-c1ccccc1`, the max response was -1.69%.
For `CCCC(=O)N1CCC(CCC(=O)NC2CC2)CC1`, the max response was 10.7%.
For the molecule `Cc1ccc(Nc2nc(N3CCOCC3)nc(N3CCOCC3)n2)cc1Cl`, the max response is -3.32%.
Take `CC(C)(C)C1CCC(C(=O)NCC(c2cccs2)N2CCOCC2)CC1` (centres undefined): the max response is 1.44%.
Turning to `Cc1ccc(Nc2nc(-c3ccc(O)cc3O)cs2)nc1`, the max response is 50.9% (active).
`CC(=O)c1ccc(N2CCN(C(=O)CCc3ccccc3)CC2)cc1`: the max response is 3.1%.
For `CCC(C(=O)OC)n1cnc2c(oc3ccccc32)c1=O` (centres undefined), the max response is -2.56%.
For `COc1cc(S(=O)(=O)Nc2ncn[nH]2)ccc1Cl`, the max response was -1.79%.
For the molecule `CCOc1ccc(C(O)Cc2nc3ccccc3n2C)cc1` (centres undefined), the max response was 22.1% (active).
For the molecule `COc1cccc(CC(=O)Nc2ccc(-c3csc(C)n3)cc2)c1`, the max response was 15.4%.
To `Cn1c(CNC(=O)c2ccco2)nnc1SCC(=O)N1CCN(c2ccccc2)CC1` belongs -0.554%; to `COc1ccc(/C(C)=N/N2CCOCC2)c(O)c1`, 26.7% (active); to `COc1cccc(NC(=S)NC(=O)c2c(Cl)c(C)nn2C)c1`, 18.3%.
`CCOc1ccc(C(=O)Nc2cc(OC)ccc2OC)cc1`: the max response is -3.82%.
`COc1ccc(CCc2nc(-c3cccs3)no2)cc1`: the max response was 67.2% (active).
Regarding `CN(C)c1nc(N)nc(CSc2nnnn2-c2cccc3ccccc23)n1`, the max response was -1%.
As to `CC(C)Cn1c(N2CCN(C(=O)/C=C/c3ccccc3)CC2)nc2ccccc21`, the max response is 3.07%.
As for `CC1CCN(C(=O)C2CCN(S(=O)(=O)N3CCC4(CC3)OCCO4)CC2)CC1`, the max response is 5.25%.
To `CCCCOc1ccc(C(=O)NCc2ccncc2)cc1` belongs 4.92%; to `O=C1N(Cc2ccc3c(c2)OCO3)c2ccccc2C1(O)c1c[nH]c2ccccc12` (centres undefined), -2.27%.
As for `CC(C)OC(=O)c1c(NC(=O)c2ccco2)sc2c1CCCC2`, the figure is -0.728%; as for `O=C1/C(=C\c2cccnc2)CN(Cc2ccccc2)C/C1=C\c1cccnc1`, 7.45%; as for `O=C(COc1ccccc1Cl)N1CCCCCCC1`, 4.62%.
For the molecule `Cc1ncc(CC(=O)n2cc(C(=O)c3cc(Cl)ccc3O)cn2)s1`, the max response was 11.2%.
For the molecule `NC(=O)C1(C(N)=O)OC1c1ccc(Cl)cc1Cl` (centres undefined), the max response is -2.97%.
On to `COC(=O)c1ccc2c(=O)n(CCN3CCOCC3)c(SCC(=O)Nc3cccc(OC)c3)nc2c1`, for which the max response was -1.03%.
For the molecule `COc1ccc(Cn2c(O)c(/C=C3/C=CC=N3)c(=O)[nH]c2=O)cc1`, the max response is 1.33%.
Regarding `Nc1nnnn1/N=C/c1cccc(Br)c1`, the max response is -1.37%.
In the case of `Cc1c(NC(=O)CSCc2ccccc2)cccc1C(=O)O`, the max response is 10.7%.
As for `O=C(OCC#CCSc1nnc(-c2ccncc2)o1)c1sc2ccccc2c1Cl`, the figure is -4.75%; as for `O=C(NC1CCCC1)C(c1ccc(N2CCOCC2)cc1)N(C(=O)c1ccco1)c1ccccc1F` (centres undefined), -1.28%.
As for `Cc1ccc2nc(/C(C#N)=C\c3ccc(OC(=O)c4cccs4)cc3)[nH]c2c1`, the max response is 29.1% (active).
For `O=c1oc2ccccc2c(CNc2ccccc2)c1[N+](=O)[O-]`, the max response was -2.06%.
For `COc1cc(C(=O)N2CCN(C)CC2)cc(OC)c1OC`, the max response is -1.54%.
`COc1ccc(C(=O)Nc2c(N)nc(SCC(=O)Nc3ccc(C(C)=O)cc3)[nH]c2=O)cc1`: the max response was 0.562%.
In the case of `Cc1cnc(NC(=O)CSc2nnc(C)s2)s1`, the max response was 20.1%.
Consider `CCOC(=O)[C@@H]1[C@H]2COc3ccc(Br)cc3[C@H]2N2C(=O)N(c3ccc(Cl)cc3)C(=O)[C@@]12C`, for which the max response is -3.81%.
As for `O=c1[nH]cnc(O)c1C(c1ccc(F)cc1)c1c(O)nc[nH]c1=O`, the max response is -2.78%.
For the molecule `CCOc1ccc(NC(=O)c2cccc3c2C(=O)N(CC2CCCO2)C3)cc1` (centres undefined), the max response was 8.04%.
For the molecule `CN(C)c1nc(=Nc2cccc(Cl)c2)ss1`, the max response was 24.1% (active).
As for `O=C(COc1ccc([N+](=O)[O-])cc1)Nc1ccc(N2CCCC2)cc1`, the max response is -1.27%.
Regarding `CCn1c(=N)c(C(=O)NCCCOC)cc2c(=O)n3cccc(C)c3nc21`, the max response was -3.15%.
As for `NS(=O)(=O)c1ccc2nc(NC(=O)C3=COCCO3)sc2c1`, the figure is 31% (active).
Consider `CCOc1cc(NC(=O)c2ccco2)c(OCC)cc1NC(=O)COc1ccccc1`, for which the max response was -3.22%.
Turning to `O=C(Nc1ccc(Cl)cc1)OCc1cc(-c2ccccc2)on1`, the max response was 22.5% (active).
As for `CC(C)CC[n+]1ccn(C2=C([O-])c3ccccc3C(=O)/C2=N\S(=O)(=O)c2ccccc2)c1`, the max response is -1.98%.
As for `O=C(C1=C(O)C(=O)N(c2ncccn2)C1c1cccs1)c1ccco1` (centres undefined), the figure is 0.951%; as for `COc1ccc(CCNS(=O)(=O)c2cccc3cccnc23)cc1OC`, -1.86%.
For the molecule `COc1ccc(C(=O)N(C)CC(O)c2ccccc2)cc1OC1CCN(C(C)=O)CC1` (centres undefined), the max response was 3.8%.
As to `CCOC(=O)CC1(NC(=O)c2cc(COc3cncc(Cl)c3)on2)CCCCC1`, the max response is 11.2% (active).
As for `COc1cccc(/C=N/Nc2cc(C)nc(-c3ccccc3O)n2)c1O`, the figure is 28.6% (active).
As for `CCN(CC)c1ccc2oc(=O)c(C)nc2c1`, the max response is 16.6% (active).
Consider `N#Cc1c(NC(=O)CCCl)sc2c1CCCCC2`, for which the max response is 21.9% (active).
As for `CCN(CC)C(=O)CCC(=O)Nc1ccc(C(=O)OC)cc1`, the max response was 0.562%.
As to `Cc1cc(C(=O)N/N=C\C(Br)=C\c2ccccc2)c(C)o1`, the max response is 32.4% (active).
As to `CCOC(=O)N1CCN(Cc2nc(Cc3cccc(C(F)(F)F)c3)no2)CC1`, the max response was 9.29%.
As for `CCOc1ccc(OCC)c(-c2c(=O)n(OCc3ccc(Cl)cc3)c3ccccc3[n+]2[O-])c1`, the max response was -2.89%.
As for `O=C(Nc1ccc(F)cc1)c1cccnc1N1CCOCC1`, the max response is -3.65%.
In the case of `C=CCNC(=S)NNc1ncnc2sc3c(c12)CC(C)(C)OC3`, the max response was -1.51%.
Take `COc1cccc2sc(NNC(=O)c3nc4ccccc4s3)nc12`: the max response was 12.4%.
To `CCN(C(=O)Cc1nc(N)n[nH]1)C1(C(=O)Nc2ccccc2)CCCCC1` belongs -6.07%.
For the molecule `CC1CCN(c2oc(-c3ccccc3F)nc2C#N)CC1`, the max response is 28.8% (active).
Take `O=C(CCCNS(=O)(=O)c1cccc2nsnc12)NCCN1CCN(c2ccccc2F)CC1`: the max response is -4.37%.
As for `O=[N+]([O-])c1ccc(Oc2ccc(F)cc2Br)c2ccncc12`, the figure is -2.77%; as for `Cc1ccc(S(=O)(=O)NCc2cn3ccsc3n2)c(C)c1`, 2.86%.

(Values after PubChem BioAssay AID2314 (National Center for Advancing Translational Sciences (NCATS), 2010).)
